A549 tox: counter-screen for Nrf2 inhibitors: cytotoxicity in A549 cells. A549 ARE-Fluc cells, CellTiter-Fluor viability, 18-24 h. Potency, µM (top dose mostly 46 µM), without a hit: top-dose activity change, negative = cytotoxicity, actives largely listed as inhibitors. hit rate 0.16% among 390,000. AID 504648; note: potency is the fitted concentration of half-maximal effect; % is set by controls: 0 for no effect and ±100 for the full control effect
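A549 ARE-Fluc cells in 5% FBS OPTI-MEM, 5000 cells/well, rested 2 h then exposed to compounds in concentration-response for 18-24 h at 37 °C. Viability by CellTiter-Fluor fluorescence (Ex 405/Em 525) after 30 min; luciferase luminescence (BugLite, 15 min, RT) read afterwards.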
LDHA block: inhibitors of human lactate dehydrogenase A | AID 1347041 | purified LDHA, NADH/diaphorase-resazurin fluorescence; hits give low values | hit rate 0.15% among 480,000 | P00338 | activity change, % (values are at about 110 or 230 µM); in the data active = activity change below about -30%; inconclusive = mostly about -25% to -30%;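 note: plate controls were DMSO wells for no effect and wells without enzyme for full effect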
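Human LDH5 at 2 nM final in Tris HCl pH 7.4 with 0.06 mM NADH and 0.2 mM pyruvate, reacted 5 minutes at room temperature. Remaining NADH coupled via diaphorase/resazurin; resorufin fluorescence read at 0 and 20 minutes, normalized to enzyme-free and DMSO wells.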
mIDH1 inhibitor: human IDH1 R132H inhibition; O75874; IDH1-R132H enzyme, NADPH consumption, diaphorase/resazurin fluorescence; Potency, µM (doses to about 76.6 µM), for the others: at the top dose activity change, negative = inhibition, usual class: inhibitors; hit rate 0.093% among 390,000; AID 602179; note: potency is the fitted concentration of half-maximal effect; % is set by controls: 0 for no effect and ±100 for the full control effect; nearly all actives have a fitted effect of over 65% in size
Target sequence (O75874 whole entry R132H, stated change not applied): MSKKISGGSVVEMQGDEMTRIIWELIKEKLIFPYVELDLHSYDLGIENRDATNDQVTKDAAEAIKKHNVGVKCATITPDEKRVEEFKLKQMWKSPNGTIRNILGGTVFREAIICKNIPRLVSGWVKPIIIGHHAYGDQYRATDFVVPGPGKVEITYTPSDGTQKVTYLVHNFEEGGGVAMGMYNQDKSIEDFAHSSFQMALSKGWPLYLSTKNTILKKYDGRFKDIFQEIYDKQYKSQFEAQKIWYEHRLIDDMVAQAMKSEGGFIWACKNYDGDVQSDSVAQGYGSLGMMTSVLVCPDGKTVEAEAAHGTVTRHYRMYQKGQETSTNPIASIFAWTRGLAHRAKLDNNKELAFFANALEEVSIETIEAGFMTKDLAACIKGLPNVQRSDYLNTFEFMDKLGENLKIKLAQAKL
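IDH1-R132H (0.5 ug/mL dispensed) in pH 7.5 Tris buffer was preincubated 30 min with compound, then given a substrate mix of 0.016 mM NADPH and 2 mM alpha-KG for 80 min at room temperature; remaining NADPH was read by diaphorase/resazurin fluorescence.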
12-LOX inh: ALOX12 (human) lipoxygenase inhibition | P18054 | hit rate 1.1% among 580,000 | purified 12hLO, xylenol orange hydroperoxide absorbance | AID 1671190 | Potency, µM (titrated, usually from 108 µM), inactives show top-dose activity change, negative = inhibition, actives largely listed as inhibitors; note: potency is the fitted concentration of half-maximal effect; % is set by controls: 0 for no effect and ±100 for the full control effect
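Purified human 12hLO (150 nM final) in 25 mM Hepes, 0.01% Triton X-100, pH 7.0 was preincubated 15 min at room temperature with compound. Then 40 uM arachidonic acid was added, 30 min. Hydroperoxide was read by Fe-XO absorbance ratio 573/405 nm.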
Nrf2 ARE act: activators of Nrf2 (ARE) signaling; AREc32 ARE-luciferase reporter (MCF7-derived line), luminescence, 24 h; Potency, µM (titrated, usually from 46.1 µM), inactives show at the highest dose activation, most hits filed as activators; hit rate 0.31% among 410,000; note: potency is the fitted concentration of half-maximal effect; % of control where 0% means no effect; nearly all actives have a fitted effect of over 65% in size
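Quantitative high-throughput format: AREc32 reporter cells, 1000 per well, received compound by pin transfer and were incubated 24 hr at 37 deg C, 5% CO2, before Steady-Glo luminescence detection.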
Nrf2 inh: Nrf2 pathway inhibition. A549 ARE-Fluc reporter, luciferase luminescence, 18-24 h. Potency, µM (titrated, usually from 46 µM), for inactives: top-dose activity change, negative = inhibition, most hits filed as inhibitors. hit rate 2.1% among 360,000. AID 504444; note: potency is the fitted concentration of half-maximal effect; % is set by controls: 0 for no effect and ±100 for the full control effect; nearly all actives have a fitted effect of over 60% in size
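Reporter: ARE-Fluc in A549. Exposure: 18-24 h, 37 °C, 5% CO2, 5% FBS OPTI-MEM. Readouts: fluorescent cytotoxicity (CellTiter-Fluor), then luminescent Nrf2 signal after BugLite.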
Active calls of the source: *; ? = inconclusive; . = not tested or not shown; [ ] = dose if it differs, or a comment. Compounds with a hit are over-represented: about 2.7% of the library has one in this group of screens. Unless noted, calls come from the whole dose curve; as a rule, active = well fitted curve in the direction sought with a large enough effect; inconclusive = small, poorly fitted or top-dose-only effect, or another doubt; inactive = no such curve, though single readings can be large; an effect the other way counts as inactive or inconclusive.

SMILES	A549 tox	LDHA block	mIDH1 inhibitor	12-LOX inh	Nrf2 ARE act	Nrf2 inh
Nc1nc(-c2cccnc2)nc2sc3c(c12)CCCC3	1.2%	-6.7	6.1%	-11.4%	7.9%	?
CN(CC(=O)Nc1ccccc1Br)C(=O)CCc1ncc(-c2ccc(F)cc2F)o1	.	10.2	.	?	.	.
CC(=O)Nc1ccc(NC(=O)Cn2nc(-n3nc(C)cc3C)ccc2=O)cc1	.	8.1	.	38.7%	.	.
O=C(NCC(c1cccnc1)N1CCN(c2ccccc2F)CC1)c1cccc(Cl)c1 (stereo not drawn)	-17.3%	-0.3	0.8%	2.7%	4.0%	20.6µM*
Fc1ccc(-c2nnc3sc(Cn4cccn4)nn23)cc1Br	.	4.3	.	?	.	.
COc1ccc(Br)cc1/C=C/C(=O)c1ccc(NC(C)=O)cc1	8.2µM*	1.6	-5.0%	3.1%	?	5.17µM*
Nc1c(C(=O)NCc2ccc3c(c2)OCO3)c2nc3ccccc3nc2n1CCCN1CCOCC1	-7.1%	7.7	1.7%	-17.3%	-2.9%	-28.2%
O=C(/C=C/c1ccccc1)C1CC1	.	9.4	.	-0.7%	.	.
O=[N+]([O-])c1cc(-c2ccc(C(=S)N3CCOCC3)o2)ccc1Cl	-3.0%	2.4	-7.8%	12.6µM*	2.9%[9.22 µM]	?
Cc1cccc(NC(=O)CN2C(=O)N/C(=C\c3cccn3-c3cccc(C(=O)O)c3)C2=O)c1	?	-13.3	-0.6%	44.7µM*	0.0%	?
CCNC(=O)NC(=O)C(C)N(C)CC(=O)Nc1cccc2ccccc12 (stereo not drawn)	.	-33.3*	.	9.1%	.	.
O=C(Nc1ccc(C(F)(F)F)cc1)c1ccc(NC(=O)C2CCCO2)cc1 (stereo not drawn)	1.8%	-5.9	-3.5%	.	1.5%	20.6µM*
COc1cc(C2C(C(=O)c3cc4ccccc4o3)=C(O)C(=O)N2c2cc(C)on2)cc(OC)c1OC (stereo not drawn)	?	1.5	-1.6%	10µM*	3.2%	-12.2%
CCOc1ccc(CNCC2CCCO2)cc1OCC (stereo not drawn)	.	1.2	.	10.4%	.	.
Cc1cccc(C)c1NC(=O)CN(C)C(=O)COc1cccc2c1OC(C)(C)C2	3.8%	-5.3	0.8%	-20.4%	0.6%	4.7%
O=C(O)C/C(=C/c1cccnc1)c1nc2ccccc2s1	.	-1.9	.	?	.	.
O=C(Cn1ccc(=O)[nH]c1=O)N1C[C@H]2CC[C@@H]1CN(Cc1cscn1)C2	.	.	.	8.91µM*	.	.
O=C(CSc1ncc(-c2ccc(Br)cc2)o1)N1CCCCC1	.	-2.3	.	-11.7%	.	.
CN1C(=O)[C@@H]2C[C@@H](CN2Cc2ccc3c(c2)OCO3)Oc2ccccc21	.	.	.	9.7%[176 µM]	.	.
O=C(NC1CCCCC1)N1CCC(c2nnc3n2CCNC3)CC1	.	.	.	12.6µM*	.	.
Cc1cc(C)c(/C=N/Nc2cc(C(F)(F)F)ccc2Cl)c(C)c1	.	0.2	.	12.6µM*	.	.
Cc1ccc(-c2csc3ncnc(Sc4nnc(CN5CCCCCC5=O)o4)c23)cc1	?	-3.6	-2.2%	-15.1%	?	14.6µM*
Cc1ccc(Cn2c(=O)c3cccnc3n(CC(=O)Nc3cccc(C(F)(F)F)c3)c2=O)cc1	4.5%	-8.5	-10.7%	?	5.2%	5.8µM*
c1ccc(CN2CCN(c3nc(NCc4ccco4)c4ccccc4n3)CC2)cc1	?	3.9	0.2%	39.8µM*	7.5%	23.1µM*
O=c1[nH][nH]c(=S)n1C1CCCCC1	-6.0%	-4.8	10.2%	.	4.5%	-0.7%
SMILES	A549 tox	LDHA block	mIDH1 inhibitor	12-LOX inh	Nrf2 ARE act	Nrf2 inh
CCN(CC)c1ccc(N=Nc2ncn[nH]2)cc1	?	13.5	3.8%	-5.0%	-0.2%	?
COc1ccc(OC)c(NC(=O)Cn2cc(C(=O)c3ccco3)c3ccccc32)c1	0.0%	2.8	0.7%	-4.7%	-0.2%	14.6µM*
CCOc1ccc(S(=O)(=O)NCc2ccco2)c2ccccc12	-0.5%	6.0	14.6%	-28.9%	12.6µM*	5.2%
CC(C)(C)OC(=O)N(Cc1ccccc1)Cc1cccc(OCc2cccc(NC(=O)C3CC3)c2)c1	-5.6%	-0.7	-0.3%[38.3 µM]	12.4%	6.2%	25.9µM*
Clc1cccc(Cl)c1C[n+]1ccc2ccccc2c1	-2.6%	-3.2	8.5%	-22.2%	0.1%	6.51µM*
Cc1ccc(C)c2sc(NC(=O)C3CC3)nc12	-1.6%	-7.0	2.4%	-1.1%	11.2µM*	-16.1%
Cc1ccc(N2CC(C(=O)Nc3nccs3)CC2=O)cc1Cl (stereo not drawn)	16.4µM*	-1.9	1.8%	-19.6%	-1.9%	?
CCn1c2ccccc2c2cc(NC(=O)COC(=O)c3cc(OC)c(OC)cc3OC)ccc21	-6.4%	-4.3	0.7%	-6.7%	0.3%	16.4µM*
CCOC(=O)c1sc(=S)n(-c2ccc(C)cc2)c1N	1.4%	0.2	-8.8%	?	0.5%	24.2%
Cc1cc(OC(C)C(=O)NN)ccc1Cl (stereo not drawn)	.	4.2	.	67.0%	.	.
O=C(c1ccc(Cl)c([N+](=O)[O-])c1)N1CCN(c2ccccn2)CC1	-2.2%	-7.7	0.3%	22.0%	3.1%	-6.9%
COc1ccc(C(=O)COC(=O)CN2CC(=O)Oc3ccccc32)cc1Br	-19.0%	9.8	2.7%	40.1%	14.1µM*	0.2%
N#CCCNC12CC3CC(CC(C3)C1)C2	.	-6.8	.	?	.	.
Cc1cc(Cl)ccc1OCc1n[nH]c(=S)n1C1CCCCC1	-9.5%	8.1	-6.0%	?	-0.2%	?
CCCC(C(=O)Nc1c(C)cccc1C)N1C(=O)C(=O)c2ccccc21 (stereo not drawn)	.	.	.	6.31µM*	.	.
Cc1cccc(C(=O)NC2C(=O)NNC2c2ccc(Cl)cc2)c1 (stereo not drawn)	17.0%	10.2	2.8%	14.1µM*	-0.1%	0.5%
CN(C(=O)c1cccc(NC(=O)Cc2ccc(NC(=O)C3CCCN(C(=O)CCc4ccccc4)C3)cc2)c1)C1CCC1 (stereo not drawn)	-12.6%	-4.2	-2.4%[38.3 µM]	?	3.8%	16.4µM*
CC(C)(C)OC(=O)NCc1ccc(CNC(=O)c2nc[nH]c2C(=O)N2CCN(C(=O)OC(C)(C)C)CC2)cc1	-20.6%	-0.7	1.3%	8.0%	0.5%	25.9µM*
Cc1ccc2[nH]c(C(=O)NCCOc3ccccc3)cc2c1	.	4.1	.	?	.	.
CC(C)c1nnc(NC(=O)c2cc(=O)c3cc(Cl)cc(Cl)c3o2)s1	.	-34.7*	.	9.9%	.	.
CCN(Cc1ccccc1)c1ccc(N=Nc2nn(C)c(C)c2[N+](=O)[O-])cc1	16.4µM*	2.2	-0.4%	6.2%	4.1%	-24.7%

Source: PubChem BioAssay (National Center for Advancing Translational Sciences (NCATS))
